Test results reported in PubChem BioAssay AID720597 (Broad Institute, 2013).
Potency and affinity values are given separately. Active and inactive are the calls of the source.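 Rule for the calls: active = fitted half-maximal dose no more than twice the top valid tested dose, for compounds that lower signal; inconclusive = fit invalid, or curve flat with activity between -70 and -30; inactive = potency past limit, curve flat within ±30, or signal increasing.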

Each molecule was assayed against NAD-dependent protein deacylase sirtuin-5, mitochondrial (Homo sapiens) (UniProt Q9NXA8) (assay: blockers of sirtuin-5 peptide desuccinylation – biochemical, fluorescence imaging, cherry-pick, set 6, dose response (AID 720597;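 note: lower AMC signal can also come from blocking the trypsin step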)). Details: Purified SirT5, succinyl-peptide-AMC/trypsin fluorescence; series mostly up to 15 µM.
Chain of NAD-dependent protein deacylase sirtuin-5, mitochondrial (Homo sapiens) (Q9NXA8 whole entry, looked up): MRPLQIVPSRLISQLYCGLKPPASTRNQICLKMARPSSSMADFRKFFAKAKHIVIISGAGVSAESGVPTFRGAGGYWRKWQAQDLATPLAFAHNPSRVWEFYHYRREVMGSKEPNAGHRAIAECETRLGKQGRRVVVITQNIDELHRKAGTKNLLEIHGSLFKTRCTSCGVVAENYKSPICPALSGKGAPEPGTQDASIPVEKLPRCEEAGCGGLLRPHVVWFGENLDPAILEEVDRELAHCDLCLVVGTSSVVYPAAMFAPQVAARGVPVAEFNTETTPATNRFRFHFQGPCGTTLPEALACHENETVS

outcome, inactive:
C[C@H]1CN([C@@H](C)CO)S(=O)(=O)c2ccc(/C=C/c3ccccc3)cc2O[C@H]1CN(C)C(=O)Nc1cc(F)ccc1F, Cc1ccccc1S(=O)(=O)N1CCCCN2[C@H](CO)[C@@H](c3ccc(-c4ccccc4)cc3)[C@@H]2C1, CO[C@H]1CN(C)C(=O)c2cc(NC(=O)c3ccccc3F)ccc2OC[C@@H](C)NC[C@@H]1C, CCCC#Cc1ccc2c(c1)O[C@H](CN(C)C(=O)c1ccccc1F)[C@@H](C)CN([C@@H](C)CO)S2(=O)=O, COCC(=O)NC[C@H]1N[C@H](CO)[C@@H]1c1ccc(C2=CCCCC2)cc1, O=C(C[C@@H]1C[C@@H]2c3cc(NC(=O)NC4CCCCC4)ccc3O[C@@H]2[C@H](CO)O1)NCCc1ccccc1, C[C@H](CO)N1C[C@H](C)[C@@H](CN(C)CC2CCCCC2)Oc2c(NC(=O)CCCCCC(=O)Nc3ccccc3N)cccc2C1=O, COc1ccc(CN(C)C[C@H]2Oc3ccc(NS(=O)(=O)c4ccc(Cl)cc4)cc3CC(=O)N([C@@H](C)CO)C[C@@H]2C)cc1, CC(C)NC(=O)NCC[C@H]1CC[C@@H](NS(=O)(=O)c2ccc(-c3ccccc3)cc2)[C@H](CO)O1, Cc1ccc(S(=O)(=O)N(C)C[C@H]2OCCCC[C@H](C)Oc3ccc(NS(=O)(=O)c4ccc(F)cc4)cc3C(=O)N([C@H](C)CO)C[C@H]2C)cc1, Cc1ccc(S(=O)(=O)Nc2ccc3c(c2)C(=O)N([C@H](C)CO)C[C@@H](C)[C@@H](CN(C)S(=O)(=O)c2ccccc2)OCCCC[C@@H](C)O3)cc1, C[C@H]1CN([C@@H](C)CO)S(=O)(=O)c2ccc(C#CC(C)(C)O)cc2O[C@H]1CN(C)Cc1ccc(-c2ccccc2)cc1, C[C@H](O)C#Cc1ccc2c(c1)O[C@H](CN(C)Cc1ccc(-c3ccccc3)cc1)[C@@H](C)CN([C@H](C)CO)S2(=O)=O, Cc1ccccc1-c1ccc([C@H]2[C@H](CO)N3CCCCN(S(=O)(=O)c4ccc(F)cc4)C[C@@H]23)cc1, COc1ccc(S(=O)(=O)N(C)C[C@H]2Oc3cc(C#CC4CCCC4)ccc3S(=O)(=O)N([C@@H](C)CO)C[C@@H]2C)cc1, Cc1ccccc1S(=O)(=O)N[C@H]1CC[C@@H](CCn2cc(Cc3ccccc3)nn2)O[C@H]1CO, Cc1ccc(S(=O)(=O)N[C@@H]2C=C[C@H](CC(=O)N3CCN(c4ccccc4)CC3)O[C@@H]2CO)cc1, CCCc1c(C)nc2ccc(Br)cc2c1SCCC(=O)O, C[C@H](CO)N1C[C@H](C)[C@H](CN(C)Cc2ccc(-c3ccccc3)cc2)OCc2ccccc2-c2ccccc2C1=O, O=C(NCC[C@H]1CC[C@H](NS(=O)(=O)c2cccc(F)c2)[C@@H](CO)O1)C1CCOCC1, C[C@H]1CN([C@@H](C)CO)C(=O)c2cccc(NC(=O)c3ccncc3)c2O[C@H]1CN(C)S(C)(=O)=O, O=C(C1CCC1)N1CC[C@H]2[C@H](CO)Nc3ccc(C#Cc4cccc(F)c4)cc3[C@H]21, O=C(CN1CCOCC1)NCC[C@H]1CC[C@@H](NS(=O)(=O)c2ccc(Cl)cc2)[C@@H](CO)O1, CCCC#Cc1ccc([C@@H]2[C@@H](CO)N3CCCCN(S(=O)(=O)Cc4ccccc4)C[C@@H]23)cc1, O=C(CN1CCOCC1)NCC[C@@H]1CC[C@H](NC(=O)Nc2ccc(F)cc2)[C@H](CO)O1, COc1ccc(S(=O)(=O)N(C)C[C@H]2OCCCC[C@@H](C)Oc3ccc(NS(=O)(=O)c4ccc(C)cc4)cc3C(=O)N([C@@H](C)CO)C[C@@H]2C)cc1, CN(C)C(=O)c1cccc(-c2ccc([C@@H]3[C@H](CO)N4CCCCN(S(C)(=O)=O)C[C@@H]34)cc2)c1, C[C@H]1CN([C@@H](C)CO)S(=O)(=O)c2ccc(/C=C/c3ccccc3)cc2O[C@H]1CN(C)C(=O)NC1CCCCC1, C[C@@H]1CN([C@H](C)CO)C(=O)c2cccc(NC(=O)Nc3ccc(C(F)(F)F)cc3)c2O[C@H]1CN(C)C(=O)Nc1cccc2ccccc12, C[C@H]1CN([C@@H](C)CO)C(=O)c2cccc(NS(=O)(=O)c3cn(C)cn3)c2O[C@H]1CN(C)Cc1ccc(Oc2ccccc2)cc1, O=C(NCC[C@@H]1CC[C@H](NS(=O)(=O)c2cccc(F)c2)[C@@H](CO)O1)C1CCOCC1, C[C@H]1CN([C@@H](C)CO)S(=O)(=O)c2ccc(C#Cc3cccc(F)c3)cc2O[C@H]1CN(C)S(=O)(=O)c1ccccc1F, C[C@@H]1CN([C@H](C)CO)C(=O)c2cc(NC(=O)CCC(F)(F)F)ccc2O[C@@H](C)CCCCO[C@@H]1CN(C)Cc1ccc(C(F)(F)F)cc1, Cc1ccc(S(=O)(=O)Nc2ccc3c(c2)C(=O)N([C@H](C)CO)C[C@H](C)[C@@H](CN(C)Cc2ccc(C(F)(F)F)cc2)OCCCC[C@H](C)O3)cc1, C[C@@H]1CN([C@H](C)CO)C(=O)c2cc(NS(=O)(=O)c3ccccc3)ccc2O[C@@H](C)CCCCO[C@H]1CN(C)Cc1ccc(C(F)(F)F)cc1, COc1ccccc1-c1ccc2c(c1)O[C@@H](CN(C)S(=O)(=O)c1ccccc1)[C@H](C)CN([C@@H](C)CO)S2(=O)=O, COc1ccc(CN(C)C[C@H]2OCCCC[C@H](C)Oc3ccc(N(C)C)cc3C(=O)N([C@H](C)CO)C[C@H]2C)cc1, CN(C)C(=O)c1cccc(-c2ccc([C@H]3[C@H]4CN(S(C)(=O)=O)CCCCN4[C@H]3CO)cc2)c1, CCCNC(=O)N1CC2(C1)[C@H](c1ccccc1)[C@H](CO)N2C(=O)C1CC1, C[C@@H]1CN([C@@H](C)CO)C(=O)c2cc(NC(=O)Cc3ccccc3)ccc2O[C@H]1CN(C)Cc1ccc(Oc2ccccc2)cc1
